# From PubChem BioAssay
# Compounds with a hit are over-represented: about 3.1% of the library has one in this group of screens.
# TexasRed fluor = alters Texas Red total fluorescence, flagging assay interference; TRb/SRC2 Texas Red total fluorescence interference; Potency, µM (top dose mostly 106 µM), for inactives: at the top dose fluorescence change, negative = quenching; 280,000 compounds, 0.29% hits; AID 1479; active = well fitted curve in either direction with a large enough effect; inconclusive = small, poorly fitted or top-dose-only effect
#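 Flags fluorescent or light-absorbing compounds by total fluorescence, S + 2P, at 555 nm excitation and 632 nm emission. Mixture: 20 nM Texas Red SRC2 peptide, 0.6 uM human TRb LBD, 1 uM T3, 5% DMSO; compound exposure 5 h at ambient temperature.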
# Tau fluor cs = counter-screen for tau fibril formation inhibitors. tau K18 P301L Alexa594 fluorescence, heparin fibrillization. Potency, µM (titrated, usually from 57.7 µM), without a hit: top-dose activity change, negative = decrease. 280,000 compounds, 0.93% hits. AID 1463; note: nearly all actives have a fitted effect of over 55% in size
#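 Human K18 P301L tau (15 uM unlabeled plus 0.24 uM Alexa 594-labeled, final) in 100 mM sodium acetate pH 7 was mixed with compound and 20 uM heparin and incubated 6 hr at 37 C.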
# Tau fibril ThT = tau fibrillization inhibition (ThT binding). 270,000 compounds, 2.1% hits. AID 1460. recombinant tau K18 P301L, heparin-induced fibrillization, ThT fluorescence. Potency, µM (top dose mostly 57.4 µM), without a hit: at the highest dose activity, negative = inhibition, usual class: inhibitors; note: nearly all actives have a fitted effect of over 55% in size
# Target sequence (P10636 561-689 P618L limits assumed): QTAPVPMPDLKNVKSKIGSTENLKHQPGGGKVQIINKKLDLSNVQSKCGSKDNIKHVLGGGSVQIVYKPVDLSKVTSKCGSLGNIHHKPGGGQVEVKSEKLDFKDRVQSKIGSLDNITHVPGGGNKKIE
#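 ThT emission at 510 nm, taken 1 hr after adding 30 uM dye, quantifies aggregates formed when 20 uM heparin acts on human tau K18 P301L for 6 hr at 37 C.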
# TRb SRC2 PPI = TRbeta-SRC2 interaction inhibition; 280,000 compounds, 0.065% hits; Potency, µM (series often up to 106 µM), inactives show at the top dose activity change, negative = inhibition, most hits filed as inhibitors; TRbeta-SRC2 peptide binding, fluorescence polarization; receptor liganded with 1 µM T3; P10828;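 note: plate controls were bound peptide for no effect and peptide without receptor for full effect; nearly all actives have a fitted effect of over 50% in size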
#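 Polarization signal, normalized between peptide-alone and full complex controls, measured compound effects on T3-liganded human TRb LBD (0.6 uM) binding 20 nM Texas Red SRC2 peptide after 5 hr.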
# Tau fibril FP = inhibitors of human tau fibril formation | P10636 | 280,000 compounds, 0.39% hits | Potency, µM (titrated, usually from 57.7 µM), without a hit: top-dose activity, negative = inhibition, actives largely listed as inhibitors | K18 P301L tau heparin fibrillization, Alexa594 FP, 6 h; note: nearly all actives have a fitted effect of over 55% in size
#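 Human K18 P301L fragment (15 uM unlabeled plus 0.24 uM Alexa 594-labeled) in 100 mM sodium acetate pH 7 with compound, aggregation induced by 20 uM heparin for 6 hr at 37 C. ThT (30 uM) added for 1 hr, then Alexa 594 FP read.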
# Starred values were filed as active, the others as inactive; ? = inconclusive; nt = no result shown; [ ] = dose if it differs, or a comment. Unless noted, calls come from the whole dose curve; as a rule, active = well fitted curve in the direction sought with a large enough effect; inconclusive = small, poorly fitted or top-dose-only effect, or another doubt; inactive = no such curve, though single readings can be large; an effect the other way counts as inactive or inconclusive. Unless noted, % is set by controls: 0 for no effect and ±100 for the full control effect; potency is the fitted concentration of half-maximal effect.
SMILES,TexasRed fluor,Tau fluor cs,Tau fibril ThT,TRb SRC2 PPI,Tau fibril FP
O=C1/C(=C/c2ccncc2)SC(=S)N1Nc1ccccc1,2%,?,18µM*,5%,?
COc1ccc(C2NC(=O)C(C#N)=C(S)N2c2ccccc2)cc1OC (stereo not given),0%,-12%,?,-2%,?
Cc1ccccc1CS(=O)(=O)CCC(=O)NCCCN1CCN(c2ccccc2F)CC1,-3%,-3%,-4%,-10%,-1%
CCOc1ccc(CNC(=O)CCC(=O)N2CC3CCCN3c3ccccc32)cc1 (stereo not given),-38%,-10%,-2%,2%,4%
Cc1ccc(C)c2nc3sc(C(=O)N4CCOCC4)c(N)c3cc12,-6%,-6%[2.34 µM],-4%,2%,-8%[2.34 µM]
Cc1c(N=Nc2ccc(O)cc2)c(=O)n(-c2ccccc2)n1C,-1%,-6%,2%,0%,3%
CC1CCCCN1C(=O)Cn1cc(/C=C2/C(=O)Nc3ccccc32)c2ccccc21 (stereo not given),-10%,?,10µM*,5%,15%
CN(C)c1ccc(C(=O)/C=C/c2ccco2)cc1,-8%,-26%,10µM*,3%,-5%
COc1ccccc1NS(=O)(=O)c1cc(NC(=O)c2cccs2)ccc1N1CCCC1,-1%[53 µM],?,?,-4%[53 µM],-4%
CCCCNc1nc2c(c(=O)n(Cc3ccc(Cl)c(Cl)c3)c(=O)n2C)n1C,-1%,11µM*[quencher],?,-1%,?
O=C(Nc1ccc(C(F)(F)F)cc1)C(Cc1ccccc1)n1cccc1 (stereo not given),3%,?,-8%,-4%,?
C/C(=N\NC(=O)c1cc2ccccc2cc1O)c1cc2ccccc2o1,40µM*[quencher],?,3.5µM*,?,6%
Cc1ccc(S(=O)(=O)NNC(=O)C(=O)NNS(=O)(=O)c2ccc(C)cc2)cc1,-2%,3%,5%,-2%,8%
CN(C1CCCCC1)S(=O)(=O)c1ccc2c(c1)c(=O)c(C(=O)NCCc1ccc(Cl)cc1)cn2C,-1%,-7%,-3%,-7%,-2%
FC(F)(F)c1ccc(Cl)c(Cl)c1,3%[201 µM],nt,nt,5%[201 µM],nt
COCCn1nnnc1C(c1cc2cc(C)ccc2[nH]c1=O)N1CCc2ccccc21 (stereo not given),-5%,?,28µM*,-5%,?
Cc1c(C(=O)N(C)C)sc2c1c(=O)n(-c1ccc(Cl)c(Cl)c1)c(=O)n2CC(=O)N1CCCCC1C (stereo not given),2%,7%,6%,0%,12%
Cc1ccc(O)c(CNc2cccc3cccnc23)c1,-1%,14µM*[quencher],?,1%,3%
COc1ccc(NCC(=O)Nc2ccc(C#N)cc2)cc1Cl,-1%,14µM*[quencher],?,-13%,?
CC(=O)OC[C@@H]1O[C@H](C/C=N\OC[C@@H](O)COCc2ccco2)C=C[C@@H]1OC(C)=O,-3%[11.2 µM],-5%[11.6 µM],-4%[11.5 µM],0%[11.2 µM],0%[11.6 µM]
CN(C)c1ccc(/C=C/C(=O)c2c(O)c3ccccc3oc2=O)cc1,9%,0.71µM*[fluorescent],nt,20%,?
CCOc1ccc(-n2c(=O)c3c4c(sc3n(CC(=O)NC(C)CC)c2=O)CCCC4)cc1 (stereo not given),-18%,0%,1%,3%,-4%
CNc1sc(C(=O)c2ccccc2F)c(N)c1-c1nc2ccccc2s1,-7%,11µM*[quencher],7.9µM*,-2%,3%
c1cc2c(cc1Nc1nc(-c3ccc4c(c3)OCO4)cs1)OCCO2,3%,8.9µM*[quencher],3.2µM*,10%,7%
O=[N+]([O-])c1cc(Cl)ccc1NCCNS(=O)(=O)c1ccccc1,-4%,?,13µM*,-2%,4%
Cc1nnc(N/N=C\c2ccc(-c3ccccc3[N+](=O)[O-])o2)n1N,-2%,?,10µM*,-2%,?
CCc1ccc[n+](-c2[nH]c(=O)sc2/C=N/N=C(\[O-])CCn2c3ccccc3c3ccccc32)c1,-3%,?,16µM*,-11%,4%
O=C(Cn1c(=O)c2cccn2c2ccccc21)NCCc1ccccc1,-2%,?,18%,3%,14µM*
CC(C)=CCC/C(C)=C/C=N/NC(=O)c1ccc([N+](=O)[O-])cc1,?,-16%,?,1%,5%
CC[C@H](C)[C@@H]1NC(=O)c2cc([N+](=O)[O-])cc(I)c2NCC[C@@H](C(N)=O)NC(=O)[C@H](CCCN=C(N)N)NC1=O,-1%,-9%,-11%,-9%,-7%
